Results filed as inconclusive are left out. Active and inactive are the calls of the source. Unless noted, the call rests on the fitted dose curve.
Legend:
[1] = target: Peroxisome proliferator-activated receptor delta (Homo sapiens) (UniProt Q03181); assay: qHTS assay to identify small molecule agonists of the peroxisome proliferator-activated receptor delta (PPARd) signaling pathway (AID 743212)
Procedure, shortened: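 Quantitative high-throughput agonist screen in a HEK293H beta-lactamase reporter line under UAS control. Compounds in DMSO, at 37 C. Fluorescence read after 2 h with FRET substrate at room temperature.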

[2] = qHTS assay to identify small molecule antagonists of the peroxisome proliferator-activated receptor delta (PPARd) signaling pathway - cell viability counter screen (AID 743213; active means well fitted curve in the direction sought with a large enough effect in the repeat runs; an effect the other way counts as inactive or inconclusive; further: nearly all actives have a fitted effect of over 50% in size)
Procedure, shortened: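 PPARd-bla HEK293H cells were treated with compounds plus agonist L165041 (300 nM final) for 17 h at 37 C. Viability was then read in the same wells by CellTiter-Glo luminescence after 30 min at room temperature.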

[3] = qHTS assay to identify small molecule agonists of the farnesoid-X-receptor (FXR) signaling pathway - cell viability counter screen (AID 743218; active means well fitted curve in the direction sought with a large enough effect in the repeat runs; an effect the other way counts as inactive or inconclusive; further: nearly all actives have a fitted effect of over 45% in size)
Procedure, shortened: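 Parallel cytotoxicity test: compound-treated (16 h, 37 C) HEK 293T FXR-bla reporter cells were lysed with CellTiter-Glo and luminescence recorded.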

[4] = qHTS assay to identify small molecule antagonists of the farnesoid-X-receptor (FXR) signaling pathway - cell viability counter screen (AID 743221; active means well fitted cell-killing curve with a large enough effect in the repeat runs, not every such curve was filed as active; further: nearly all actives have a fitted effect of over 50% in size)
Procedure, shortened: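 Luminescence from CellTiter-Glo measures cytotoxicity in GeneBLAzer FXR-UAS-bla HEK 293T cells. Cells were exposed to compounds with 50 uM chenodeoxycholic acid (final) for 16 h at 37 C, in wells also used for the reporter readout.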

[5] = target: Vitamin D3 receptor (Homo sapiens) (UniProt P11473); assay: qHTS assay to identify small molecule agonists of the vitamin D receptor (VDR) signaling pathway (AID 743222)
Sequence of Vitamin D3 receptor (Homo sapiens) (P11473 whole entry, looked up): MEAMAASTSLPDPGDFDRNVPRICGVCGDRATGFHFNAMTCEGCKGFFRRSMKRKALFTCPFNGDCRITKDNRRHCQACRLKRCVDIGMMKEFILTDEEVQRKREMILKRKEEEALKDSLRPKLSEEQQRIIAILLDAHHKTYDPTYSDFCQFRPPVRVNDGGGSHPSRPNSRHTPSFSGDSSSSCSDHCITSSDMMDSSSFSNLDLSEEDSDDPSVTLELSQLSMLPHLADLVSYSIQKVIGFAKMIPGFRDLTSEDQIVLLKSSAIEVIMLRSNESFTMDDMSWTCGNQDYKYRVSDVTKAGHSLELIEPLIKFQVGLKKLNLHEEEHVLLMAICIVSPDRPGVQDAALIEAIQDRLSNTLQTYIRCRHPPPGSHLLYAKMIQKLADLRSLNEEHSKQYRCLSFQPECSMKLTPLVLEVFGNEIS
Procedure, shortened: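 In VDR-bla cells, compound-induced beta-lactamase expression is quantified by FRET substrate fluorescence. Treatment lasts 16 h at 37C; substrate develops 2 h at room temperature.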

[6] = target: Vitamin D3 receptor (Homo sapiens) (UniProt P11473); assay: qHTS assay to identify small molecule antagonists of the vitamin D receptor (VDR) signaling pathway (AID 743223; active means well fitted inhibition curve with a large enough effect in the signal ratio in the repeat runs, not every such curve was filed as active; the % refers to the signal ratio)
Procedure, shortened: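 Antagonist mode uses 1alpha,25-dihydroxyvitamin D3 at 3 nM final as stimulus. VDR-bla cells receive compounds in DMSO, incubate 16 h at 37C, then a beta-lactamase FRET substrate for 2 h at room temperature before fluorescence measurement.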

[7] = qHTS assay to identify small molecule agonists of the vitamin D receptor (VDR) signaling pathway - cell viability counter screen (AID 743224; active means well fitted curve in the direction sought with a large enough effect in the repeat runs; an effect the other way counts as inactive or inconclusive; further: series mostly up to about 63 µM; nearly all actives have a fitted effect of over 50% in size)
Procedure, shortened: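 Plated VDR-bla cells (4 h, 37C) received compound, incubated 16 h, then LiveBLAzer substrate 2 h RT; CellTiter-Glo added afterwards, luminescence read at 30 min.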

[8] = qHTS assay to identify small molecule antagonists of the vitamin D receptor (VDR) signaling pathway - cell viability counter screen (AID 743225; active means well fitted curve in the direction sought with a large enough effect in the repeat runs; an effect the other way counts as inactive or inconclusive; further: nearly all actives have a fitted effect of over 50% in size)
Procedure, shortened: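 Read-out: CellTiter-Glo luminescence measured 30 min after reagent addition at room temperature. Cells were VDR-bla HEK 293T exposed 16 h at 37C, 5% CO2, to compound with 3 nM final calcitriol agonist.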

[9] = qHTS assay to identify small molecule agonists of the NFkB signaling pathway (AID 1159509; active means well fitted curve in the direction sought with a large enough effect in the signal ratio in the repeat runs, not every such curve was filed as active; the % refers to the signal ratio; further: series mostly up to about 61 µM)
Procedure, shortened: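 After overnight attachment, reporter cells received test compounds, DMSO or positive controls and were incubated 5 hr at 37 C. FRET substrate was then added for 1.5 hr at room temperature before dual-emission fluorescence reading.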

[10] = qHTS assay to identify small molecule agonists of the NFkB signaling pathway - cell viability counter screen (AID 1159515); further: series mostly up to about 61 µM; nearly all actives have a fitted effect of over 55% in size
Procedure, shortened: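 Using the same wells as the NFkB reporter read, ME-180 NFkB-bla cells given compounds for 5 hr were assessed for viability via CellTiter-Glo, with luminescence taken after a 30 min room-temperature incubation.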

[11] = qHTS assay to identify small molecule agonists of the endoplasmic reticulum stress response signaling pathway (AID 1159516; active means well fitted activation curve with a large enough effect in the signal ratio in the repeat runs, not every such curve was filed as active; the % refers to the signal ratio)
Procedure, shortened: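 An ESRE-bla HeLa cell assay: compounds were pin-transferred from DMSO onto overnight-plated cells and left 5 hr at 37 C. Substrate was then loaded for 2 hr at room temperature before reading fluorescence at 460 nm and 530 nm.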

[12] = qHTS assay to identify small molecule agonists of the endoplasmic reticulum stress response signaling pathway - cell viability counter screen (AID 1159517)
Procedure, shortened: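 Counter-screen wells were identical to the reporter wells. Cells were plated at 1,500 per well and dosed for 5 hr, then read for luminescence 30 min after CellTiter-Glo addition.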

[13] = target: Nuclear receptor ROR-gamma (Homo sapiens) (UniProt P51449); assay: qHTS assay to identify small molecule antagonists of the retinoid-related orphan receptor gamma (ROR-gamma) signaling pathway (AID 1159521; active means well fitted curve in the direction sought with a large enough effect in the repeat runs; an effect the other way counts as inactive or inconclusive)
Procedure, shortened: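 CHO Tet-on RORγ, RORE-luc reporter. Cpd 2 h pre-incubation, then dox hyclate 1 uM final, 16 h, 37 C/5% CO2. ONE-Glo luminescence; decrease = antagonist.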

[14] = qHTS assay to identify small molecule agonists of the AP-1 signaling pathway - cell viability counter screen (AID 1159525); further: nearly all actives have a fitted effect of over 55% in size
Procedure, shortened: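 AP-1-bla ME-180 cells in Opti-MEM with 0.5% dialyzed FBS, compound exposure 5 h at 37 C in 15-point titration. Viability read in the same wells as ATP content by CellTiter-Glo luminescence, normalised to tetra-n-octylammonium bromide and DMSO controls.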

[15] = qHTS assay to identify small molecule agonists of the AP-1 signaling pathway (AID 1159526)
[16] = target: Peroxisome proliferator-activated receptor delta (Homo sapiens) (UniProt Q03181); assay: qHTS assay to identify small molecule antagonists of the peroxisome proliferator-activated receptor delta (PPARd) signaling pathway (AID 743215; active means well fitted inhibition curve with a large enough effect in the signal ratio in the repeat runs, not every such curve was filed as active; the % refers to the signal ratio;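 further: cells stimulated with agonist L165041 at 300 nM final during compound exposure; series mostly up to about 62 µM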)
Procedure, shortened: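 HEK293H UAS-bla, PPARd; agonist L165041 300 nM final with cpd in DMSO; 37 C 17 h; FRET substrate, RT 2 h; fluorescence intensity.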

[17] = target: Retinoic acid receptor RXR-alpha (Homo sapiens) (UniProt P19793); assay: qHTS assay to identify small molecule agonists of the RXR signaling pathway (AID 1159527); further: nearly all actives have a fitted effect of over 35% in size
Sequence of Retinoic acid receptor RXR-alpha (Homo sapiens) (P19793 whole entry, looked up): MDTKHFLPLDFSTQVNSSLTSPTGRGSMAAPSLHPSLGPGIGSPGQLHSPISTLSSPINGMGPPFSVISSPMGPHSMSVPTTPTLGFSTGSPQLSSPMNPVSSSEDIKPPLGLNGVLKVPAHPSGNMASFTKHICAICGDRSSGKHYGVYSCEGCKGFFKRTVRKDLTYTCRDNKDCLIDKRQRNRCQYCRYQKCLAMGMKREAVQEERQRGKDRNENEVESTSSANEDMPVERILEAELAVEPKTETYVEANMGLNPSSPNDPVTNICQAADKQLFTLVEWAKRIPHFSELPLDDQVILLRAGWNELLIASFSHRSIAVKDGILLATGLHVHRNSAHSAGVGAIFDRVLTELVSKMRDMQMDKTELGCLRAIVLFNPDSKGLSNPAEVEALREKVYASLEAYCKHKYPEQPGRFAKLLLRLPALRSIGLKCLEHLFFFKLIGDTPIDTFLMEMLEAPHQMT
Procedure, shortened: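 Read-out: beta-lactamase FRET ratio (405 nm excitation, 460 and 530 nm emission) after 2 hr substrate loading at room temperature. Cells were RXR-alpha-UAS-bla HEK 293T treated with compounds for 16 hr in 2% charcoal-stripped FBS medium.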

[18] = target: Bile acid receptor (Homo sapiens) (UniProt Q96RI1); assay: qHTS assay to identify small molecule antagonists of the farnesoid-X-receptor (FXR) signaling pathway (AID 743217; active means well fitted inhibition curve with a large enough effect in the signal ratio in the repeat runs, not every such curve was filed as active; the % refers to the signal ratio)
Sequence of Bile acid receptor (Homo sapiens) (Q96RI1 whole entry, looked up): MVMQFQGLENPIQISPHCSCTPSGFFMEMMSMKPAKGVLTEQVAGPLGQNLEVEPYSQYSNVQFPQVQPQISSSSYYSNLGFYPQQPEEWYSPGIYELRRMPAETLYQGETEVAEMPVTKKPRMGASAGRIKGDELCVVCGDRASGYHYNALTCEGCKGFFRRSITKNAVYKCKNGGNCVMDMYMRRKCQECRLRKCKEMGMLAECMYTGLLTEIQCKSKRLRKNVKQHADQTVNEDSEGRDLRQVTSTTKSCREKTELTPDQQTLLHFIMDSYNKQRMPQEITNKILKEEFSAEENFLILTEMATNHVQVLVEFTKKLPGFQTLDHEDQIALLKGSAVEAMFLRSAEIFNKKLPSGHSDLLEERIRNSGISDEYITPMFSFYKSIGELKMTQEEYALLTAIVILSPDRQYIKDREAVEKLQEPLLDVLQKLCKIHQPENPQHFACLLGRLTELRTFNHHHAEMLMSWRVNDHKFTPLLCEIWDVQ
Procedure, shortened: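 GeneBLAzer FXR-UAS-bla HEK 293T, CDCA-stimulated (50 uM final). Compound treatment 16 h, 37 °C. Detection: beta-lactamase cleavage of B/G FRET substrate, fluorescence.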

[19] = target: Bile acid receptor (Homo sapiens) (UniProt Q96RI1); assay: qHTS assay to identify small molecule agonists of the farnesoid-X-receptor (FXR) signaling pathway (AID 743220; active means well fitted activation curve with a large enough effect in the signal ratio in the repeat runs, not every such curve was filed as active; the % refers to the signal ratio)
Procedure, shortened: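 Beta-lactamase reporter under UAS control in GeneBLAzer FXR HEK 293T cells (5000/well) measured with LiveBLAzer FRET substrate after 2 h at room temperature. Compound exposure lasted 16 h at 37C.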

[20] = qHTS assay to identify small molecule antagonists of the retinoid-related orphan receptor gamma (ROR-gamma) signaling pathway - cell viability counter screen (AID 1159520; active means well fitted curve in the direction sought with a large enough effect in the repeat runs; an effect the other way counts as inactive or inconclusive; further: nearly all actives have a fitted effect of over 50% in size)
Procedure, shortened: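 Tet-on ROR gamma CHO cells were given compounds for 2 hr, then doxycycline hyclate at 1 uM final, and incubated 16 hr at 37 C. Viability was measured as ATP content by CellTiter-Glo luminescence.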

Measured: Potency

Sequence of Peroxisome proliferator-activated receptor delta (Homo sapiens) (Q03181 whole entry, looked up): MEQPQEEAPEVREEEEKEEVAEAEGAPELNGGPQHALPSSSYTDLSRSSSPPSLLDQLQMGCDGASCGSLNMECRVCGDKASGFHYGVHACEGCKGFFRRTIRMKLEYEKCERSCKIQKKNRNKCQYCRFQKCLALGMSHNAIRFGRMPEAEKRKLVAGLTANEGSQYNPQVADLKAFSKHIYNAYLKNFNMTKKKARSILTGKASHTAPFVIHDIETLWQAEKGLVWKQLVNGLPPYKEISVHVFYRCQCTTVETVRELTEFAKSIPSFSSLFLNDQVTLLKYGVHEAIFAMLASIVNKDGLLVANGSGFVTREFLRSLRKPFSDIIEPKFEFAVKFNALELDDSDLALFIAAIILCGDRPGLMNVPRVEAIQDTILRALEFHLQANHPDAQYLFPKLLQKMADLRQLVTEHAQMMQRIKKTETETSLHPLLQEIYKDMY

CC(=O)OCC(=O)[C@@]12N=C(C)O[C@@H]1C[C@H]1[C@@H]3CCC4=CC(=O)C=C[C@]4(C)[C@H]3[C@@H](O)C[C@@]12C
inactive: [1] | [2] | [3] | [4] | [5] | [6] | [7] | [8] | [9] | [10] | [11] | [12] | [13] | [14] | [15]

CCCCCCOCCO
inactive: [1] | [2] | [16] | [3] | [5] | [6] | [8] | [9] | [10] | [11] | [12] | [14] | [15] | [17]

O=C(O)c1ccc2c(c1)C(=O)OC2=O
inactive: [2] | [18] | [3] | [19] | [4] | [5] | [6] | [8] | [9] | [10] | [11] | [12] | [14] | [15]

Cc1occc(=O)c1O
inactive: [2] | [3] | [5] | [6] | [8] | [9] | [10] | [11] | [12] | [13] | [14] | [15]

CC(=O)Nc1ccccc1
inactive: [1] | [2] | [16] | [18] | [3] | [19] | [4] | [5] | [7] | [8] | [9] | [10] | [11] | [12] | [14] | [15]

OCc1cccnc1
inactive: [1] | [2] | [18] | [3] | [19] | [10] | [11] | [12] | [20] | [13] | [14] | [15] | [17]

OCCOCCOCCO
inactive: [2] | [3] | [4] | [5] | [6] | [7] | [9] | [10] | [11] | [12] | [13] | [14] | [15]

CCCCCCCC(=O)OC
inactive: [1] | [2] | [16] | [3] | [4] | [5] | [6] | [8] | [9] | [10] | [11] | [12] | [13] | [14] | [15] | [17]

COc1ccc(Cl)cc1C(=O)NCCc1ccc(S(=O)(=O)NC(=O)NC2CCCCC2)cc1
inactive: [1] | [2] | [18] | [3] | [19] | [4] | [7] | [8] | [9] | [10] | [11] | [12] | [13] | [14] | [15]

O=S1(=O)CC=CC1
inactive: [1] | [2] | [3] | [5] | [6] | [7] | [8] | [9] | [10] | [11] | [12] | [13] | [14] | [15] | [17]

O=C(OCCOCCOC(=O)c1ccccc1)c1ccccc1
inactive: [1] | [2] | [16] | [18] | [3] | [19] | [4] | [5] | [6] | [9] | [10] | [11] | [12] | [13] | [14] | [15]

Source: PubChem BioAssay (Tox21)
